The full list was thinned out, with hits kept by preference.
IL1B secr inh: blocks inflammasome-driven IL-1 beta release; THP-1 LPS/ATP IL-1B secretion, AlphaLISA, 16 h; stronger effect = lower value; activity change, % at 57.5 µM; 4.7% of 360,000 active; in the data active means activity change below about -50%; inconclusive means mostly about -30% to -49%
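Secreted IL-1B measured by AlphaLISA bead assay after 16 h compound exposure of THP-1 cells; compounds (final up to 57.5 uM) added 1 h before LPS (250 ng/mL) and ATP (1.25 mM) stimulation; lower signal means less secretion.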
HT1080NT lethal: kills 2HG-producing HT-1080-NT fibrosarcoma cells | HT-1080-NT fibrosarcoma viability, CellTiter-Glo ATP luminescence, 48 h | Potency, µM (doses to about 46.1 µM), usual class: cytotoxic | 1.6% of 360,000 active | AID 686970;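 further: NT is the 2HG producing partner of a matched IDH1 knockdown line; nearly all actives have a fitted effect of over 55% in size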
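A 48-hour cytotoxicity screen used HT-1080-NT cells plated 2 hours before compound delivery. ATP-based CellTiter-Glo luminescence measured viability, normalized to DMSO and no-cell controls.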
ALOX12 inh: blocks human arachidonate 12S-lipoxygenase. P18054. purified 12hLO, xylenol orange hydroperoxide absorbance. Potency, µM (doses to about 108 µM), usual class: inhibitors. 1.1% of 580,000 active
Target sequence (P18054 whole entry, looked up): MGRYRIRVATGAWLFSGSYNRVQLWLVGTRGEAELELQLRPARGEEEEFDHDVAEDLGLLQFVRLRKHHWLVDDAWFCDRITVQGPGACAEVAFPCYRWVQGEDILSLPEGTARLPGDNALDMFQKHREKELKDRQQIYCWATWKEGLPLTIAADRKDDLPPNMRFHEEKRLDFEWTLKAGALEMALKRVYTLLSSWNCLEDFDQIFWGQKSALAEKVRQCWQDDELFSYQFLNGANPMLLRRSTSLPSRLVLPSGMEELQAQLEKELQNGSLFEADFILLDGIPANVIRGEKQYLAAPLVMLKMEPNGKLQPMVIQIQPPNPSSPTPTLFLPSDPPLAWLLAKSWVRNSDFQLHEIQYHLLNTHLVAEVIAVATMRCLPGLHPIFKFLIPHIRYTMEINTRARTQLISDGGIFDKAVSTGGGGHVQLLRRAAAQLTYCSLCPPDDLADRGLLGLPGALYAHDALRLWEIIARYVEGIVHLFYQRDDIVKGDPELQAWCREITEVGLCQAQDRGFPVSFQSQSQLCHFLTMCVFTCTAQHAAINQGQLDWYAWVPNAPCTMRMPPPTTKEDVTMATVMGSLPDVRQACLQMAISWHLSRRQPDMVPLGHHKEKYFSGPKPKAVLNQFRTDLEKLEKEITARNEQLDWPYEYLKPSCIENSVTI
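Purified human 12hLO (150 nM final) in 25 mM Hepes, 0.01% Triton X-100, pH 7.0 was preincubated 15 min at room temperature with compound. Then 40 uM arachidonic acid was added, 30 min. Hydroperoxide was read by Fe-XO absorbance ratio 573/405 nm.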
HT1080 IDH1KD tx: kills HT-1080 cells with IDH1 knockdown; HT-1080 IDH1 knockdown viability, ATP luminescence, 48 h; Potency, µM (titrated, usually from 46.1 µM), most hits filed as cytotoxic; 2% of 360,000 active; AID 686971
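Assay cells: HT-1080 with IDH1 knockdown, 750 per well, RPMI/5% FBS. Exposure: 48 h at 37 °C following 2 h pre-incubation. Read: CellTiter-Glo luminescence; fitted concentration-response, curve class assigned.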
DT40 TDP1 no CPT: qHTS for Inhibitors of human tyrosyl-DNA phosphodiesterase 1 (TDP1): qHTS in cells in absence of CPT; Potency, µM (series often up to 46.2 µM), hits mostly inhibitors; DT40 Tdp1-/- hTDP1 cells, no CPT, ATP luminescence, 48 h; 15% of 420,000 active; AID 686978, 2013; further: nearly all actives have a fitted effect of over 55% in size
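Readout: luminescence from CellTiter-Glo after 30 min in the dark at RT. Cells: DT40 Tdp1-/- with stable hTDP1, 400/well. Exposure: compounds alone, ≥48 hr, 37 °C.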
DT40 TDP1 CPT: DT40-hTDP1 cell growth loss with CPT | 12% of 420,000 active | Potency, µM (highest dose often 46.2 µM), hits mostly inhibitors | chicken DT40 Tdp1-/-;hTDP1 cells + 20 nM CPT, ATP luminescence, 48 h; further: nearly all actives have a fitted effect of over 55% in size
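Chicken DT40 Tdp1-/- cells complemented with human TDP1, 400 cells/well, exposed to compounds plus 20 nM camptothecin for at least 48 h at 37 C; viability read as ATP content by CellTiter-Glo luminescence.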
Numbers stand for hits; – = inactive; ? = inconclusive; · = no result shown; [ ] = remark or other dose. Unless noted, the call rests on the fitted dose curve; in most records, active means well fitted curve in the direction sought with a large enough effect; inconclusive means small, poorly fitted or top-dose-only effect, or another doubt; inactive means no such curve, though single readings can be large; an effect the other way counts as inactive or inconclusive.

SMILES | IL1B secr inh | HT1080NT lethal | ALOX12 inh | HT1080 IDH1KD tx | DT40 TDP1 no CPT | DT40 TDP1 CPT
COc1cccc(-c2nc(N3CCN(Cc4ccccc4)CC3)c3ccccc3n2)c1O | – | – | – | – | 16µM | ?
COc1ccccc1OCCNC(=O)c1ccc2c(c1)NC(=O)CS2 | · | · | – | · | · | ·
Clc1cc(Br)ccc1OCCCn1ccnc1 | ? | – | ? | – | ? | –
COc1ccc(NC(=O)c2oc3ccccc3c2NC(=O)c2ccc3c(c2)OCO3)cc1 | · | – | – | – | ? | ?
C#CCN(C[C@@H]1[C@@H](OC(=O)NCC2CCCCC2)[C@@H](OC(=O)NCC2CCCCC2)Cn2c(=O)ccc(=O)n21)S(=O)(=O)c1ccc(C)cc1 | -106 | 5.2µM | ? | 2.6µM | 3.3µM | 2.9µM
COc1ccccc1-n1cnc2cc(NCc3cccs3)ccc21 | – | 3.7µM | – | 2.1µM | 0.92µM | 0.73µM
O=C(NC(c1ccc(Cl)cc1)c1cnccn1)C1CCN(Cc2ccccc2)CC1 (stereo unspecified) | – | – | – | – | ? | ?
O=C1Nc2ccccc2/C1=C/c1cccnc1 | -65.2 | – | – | – | ? | ?
COCC(=O)NCCc1noc(-c2ccccc2)n1 | · | · | – | · | · | ·
O=C(c1cc(-c2ccc(Cl)cc2)on1)N(Cc1ccc(F)cc1)Cc1ccco1 | · | · | – | · | 21µM | ?
O=C(NCCc1ccccc1)c1ccc(NC(=O)c2cccnc2)cc1 | – | ? | – | ? | ? | –
COc1ccc2c(c1)[C@@H](NS(C)(=O)=O)[C@H](C)[C@@H](c1ccccc1)N2C(=O)Nc1ccc(C(F)(F)F)cc1 | · | · | – | · | · | ·
COc1ccc(CN2C(=O)COC[C@H]2C(=O)N2CCc3ccccc3C2)c(OC)c1 | · | · | – | · | · | ·
CCN(CC)c1ccc2cc(-c3nc(-c4ccccc4)no3)c(=O)oc2c1 | · | · | – | · | 5.8µM | ?
COCCCN1CCC(CNc2nccc(-c3cnn(C)c3)n2)C1 (stereo unspecified) | · | · | – | · | · | ·
CCCCCCN1C[C@H](n2cc(-c3ccc(F)cc3)nn2)[C@@H](O)C[C@@H]1c1ccc(C)cc1 | – | – | ? | – | 13µM | 13µM
CC(C)(C)NC(=O)CSc1ncnc2ccccc12 | · | · | – | · | · | ·
Cc1cc(C)c(NC(=O)C2CC=CCC2)c(C)c1 (stereo unspecified) | · | · | – | · | · | ·
COc1cccc(-c2nc(CS(=O)CC(=O)N3CCN(c4cccc(C(F)(F)F)c4)CC3)c(C)o2)c1 (stereo unspecified) | · | · | – | · | 13µM | 13µM
COc1ccc(-c2csc3nc[nH]c(=O)c23)cc1OC | – | – | – | – | – | –
O=C(CNc1cccc2ccccc12)N/N=C/c1ccc(C(=O)O)cc1 | – | – | – | – | – | –
COc1ccc(-c2noc(C3CCCN(C(=O)c4cccc(F)c4)C3)n2)cc1 (stereo unspecified) | -69 | – | – | – | 18µM | –
CCC[C@H]1CN(C(=O)c2ccccc2Cc2ccc(C)cc2)C[C@@H]1N | · | · | – | · | · | ·
CCc1cc2c(NCc3ccco3)ncnc2s1 | – | – | ? | – | 13µM | 18µM
O=C1Nc2ccccc2OCC12CCN(CC1CCCCC1)CC2 | · | · | – | · | · | ·
SMILES | IL1B secr inh | HT1080NT lethal | ALOX12 inh | HT1080 IDH1KD tx | DT40 TDP1 no CPT | DT40 TDP1 CPT
CC(=O)Nc1ccc(C2Nc3ccccc3C(=O)N2c2ccc(F)cc2)cc1 (stereo unspecified) | · | · | – | · | · | ·
CC(NC(=O)C1CC=CCC1)c1ccc(C(F)(F)F)cc1 (stereo unspecified) | · | · | – | · | · | ·
COc1ccccc1CN1CCC(Cc2ccccc2)CC1 | · | · | 0.56µM | · | · | ·
CCOc1ccc2[nH]c3c(NCCCOC)ncnc3c2c1 | -54.0 | – | – | – | ? | ?
CC(CCc1ccccc1)NC(=O)Cn1c(=O)c2c(ncn2C)n(C)c1=O (stereo unspecified) | · | · | – | · | · | ·
CCOc1ccc2oc(C(=O)N3CCN(CC(=O)Nc4ccccc4C(F)(F)F)CC3)c(C)c2c1 | · | · | – | · | · | ·
CC(C)C[C@@H](COCc1ccc(Cl)cc1)N1CCN(C(=O)c2ccc(C(F)(F)F)cc2)CCC1=O | ? | ? | ? | ? | 21µM | ?
O=C(CN(C(=O)C1CSC(=O)C1)c1cccc(F)c1)NCc1ccc2c(c1)OCO2 (stereo unspecified) | – | – | – | – | – | –
O=C(NCc1ccco1)c1ccc2c(c1)N(Cc1ccc(F)cc1)C(=O)c1ccccc1S2(=O)=O | · | · | – | · | 14.6µM | ?
CCOC(=O)/C(C#N)=C/c1cc2ccc(C)cc2nc1Cl | – | – | – | – | 2.91µM | 4.11µM
CCNC(=S)N(CCc1c(C)[nH]c2ccccc12)Cc1cc(OC)c(OC)c(OC)c1 | – | – | ? | – | 10µM | 16µM
CC(C)(C)c1cnnn1-c1ccc(NC(=O)c2ccc3c(c2)OCO3)cc1 | – | – | – | – | 20.6µM | ?
CCCNC(=O)CSc1nc(-c2ccccc2)[nH]c1S(=O)(=O)c1ccccc1 | · | · | – | · | · | ·
CS(=O)(=O)N(C1CC1)C1CCOC2(CCN(C(=O)Cc3cccc(F)c3)CC2)C1 (stereo unspecified) | · | · | – | · | · | ·
COc1ccc(CCNC(=O)CSCc2cnn(-c3ccccc3)c2-n2cccc2)cc1OC | · | · | – | · | · | ·
COc1ccc2[nH]cc(CCNc3ccnc(-c4cccc(C#N)c4)n3)c2c1 | · | · | – | · | ? | ?
COC(=O)c1c(SCC(=O)Nc2cc(C)cc(C)c2)[nH]c2ccccc2c1=O | · | · | – | · | ? | 23µM
CCCCCn1c(COc2ccccc2Cl)n[nH]c1=S | · | · | 28µM | · | · | ·
CCC(C)[C@H]1COCCS(=O)(=O)N1Cc1ccc(Cl)cc1Cl (stereo partly specified) | – | – | – | – | ? | ?
CCCNC(=O)Cn1ccn2nc(-c3ccc(F)cc3)c(CO)c2c1=O | · | · | – | · | · | ·
O=C(CSc1ccc(Cl)cc1)Nc1ccccc1N1CCN(C(=O)c2ccccc2)CC1 | – | ? | – | – | 18µM | 16µM
CCOC(=O)c1cc(-c2ccccc2)sc1NC(=O)CCN1C(=O)c2ccccc2C1=O | – | – | – | – | ? | –
